The results in this text go back to PubChem BioAssay AID1479144 (National Center for Advancing Translational Sciences (NCATS), 2020).

Inconclusive results are not listed. Active and inactive are the calls of the source. Calls follow the shape of the full dose curve.

The nature of this test: Confirmatory qHTS for Vero E6 cytotoxicity: counterscreen for inhibitors of SARS-S pseudo-typed particle cell entry. To be noted: cell viability; series mostly up to 57.1 µM; activity change, negative = cytotoxicity: at the top concentration. A general note: In qHTS, concentration-response curves come from the screen itself.
For the compound `Cc1c(N)nc(C(CC(N)=O)NCC(N)C(N)=O)nc1C(=O)NC(C(=O)NC(C)C(O)C(C)C(=O)NC(C(=O)NCCc1nc(-c2nc(C(=O)NCCCN[C@@H](C)c3ccccc3)cs2)cs1)C(C)O)C(O[C@@H]1O[C@@H](CO)[C@@H](O)[C@H](O)[C@@H]1O[C@H]1O[C@H](CO)[C@@H](O)[C@H](OC(N)=O)[C@@H]1O)c1cnc[nH]1` (some centres not stated), the “activity change, negative = cytotoxicity” value was 0% (inactive).
Turning to `CC(CN(C)C)CN1c2ccccc2CCc2ccccc21` (configuration not stated), the “activity change, negative = cytotoxicity” value was -18.4% (inactive).
As to `C=CC1(C)CC(=O)C2(O)C(C)(O1)C(OC(C)=O)C(OC(=O)CCN(C)C)C1C(C)(C)CCC(O)C12C` (configuration not stated), the “activity change, negative = cytotoxicity” value is -12.4% (inactive).
`CCC(C)(C)C(=O)O[C@H]1C[C@@H](C)C=C2C=C[C@H](C)[C@H](CC[C@@H]3C[C@@H](O)CC(=O)O3)[C@H]21`: the Potency is 5.41 µM (active).
Turning to `CCCCCCCCCCCCOCCOCCOCCOCCOCCOCCOCCOCCOCCO`, the “activity change, negative = cytotoxicity” value was -16.9% (inactive).
On the same count and under the same terms, next, `COc1cc2nccc(Oc3ccc(NC(=O)NC4CC4)c(Cl)c3)c2cc1C(N)=O`: 3.84% (inactive); `COc1c(OCCCN2CCOCC2)ccc2c3n(c(=NC(=O)c4cnc(N)nc4)nc12)CCN3`: -8.49% [at 11.2 µM] (inactive).
Same read-out and setting: in the case of `CC(C)(C)NCC(O)COc1ccccc1C1CCCC1` (configuration not stated) it was -11.2% (inactive).
For the compound `Oc1c(Cl)cc(Cl)c(Cl)c1Cc1c(O)c(Cl)cc(Cl)c1Cl`, the Potency is 4.82 µM (active).
Consider `CNCCCC12CCC(c3ccccc31)c1ccccc12`, for which the “activity change, negative = cytotoxicity” value was -14.6% (inactive).
On the same count and under the same terms, next, `CC(=O)N1CCN(c2ccc(OC[C@H]3CO[C@](Cn4ccnc4)(c4ccc(Cl)cc4Cl)O3)cc2)CC1`: -20.5% (inactive).
Regarding `CC(C)(C)C(=O)OCOP(=O)(COCCn1cnc2c(N)ncnc21)OCOC(=O)C(C)(C)C`, the “activity change, negative = cytotoxicity” value was -6.28% (inactive).
With `O=c1[nH]c(=O)n([C@H]2C[C@H](O)[C@@H](CO)O2)cc1C(F)(F)F`, the “activity change, negative = cytotoxicity” value was -5.43% (inactive).
Same read-out and setting: next, `Cc1nnc(C(=O)NC(C)(C)c2nc(C(=O)NCc3ccc(F)cc3)c(O)c(=O)n2C)o1`: 3.68% (inactive).
As for `CCOc1ccc(Cc2nccc3cc(OCC)c(OCC)cc23)cc1OCC`, the Potency is 27.1 µM (active).
In the case of `CCc1c2c(nc3ccc(OC(=O)N4CCC(N5CCCCC5)CC4)cc13)-c1cc3c(c(=O)n1C2)COC(=O)[C@]3(O)CC`, the “activity change, negative = cytotoxicity” value was 0% (inactive).
In the case of `CCn1cc(C(=O)O)c(=O)c2cc(F)c(N3CCNC(C)C3)c(F)c21` (configuration not stated), the “activity change, negative = cytotoxicity” value is -17.7% (inactive).
Same read-out and setting: in the case of `Cc1cn([C@H]2C[C@H](N=[N+]=[N-])[C@@H](CO)O2)c(=O)[nH]c1=O` it was -4.49% (inactive).
Regarding `CC(=O)Oc1ccccc1C(=O)Nc1ncc([N+](=O)[O-])s1`, the Potency was 9.61 µM (active).
For the compound `COc1cc2c(cc1Cc1cccc(Cl)c1F)c(=O)c(C(=O)O)cn2[C@H](CO)C(C)C`, the “activity change, negative = cytotoxicity” value is 0% (inactive).
For the compound `CC[C@@]1(O)C(=O)OCc2c1cc1n(c2=O)Cc2cc3c([N+](=O)[O-])cccc3nc2-1`, the Potency was 3.93 µM (active).
As to `CN1CCCCC1CCN1c2ccccc2Sc2ccc(S(C)=O)cc21` (configuration not stated), the “activity change, negative = cytotoxicity” value is -13.1% (inactive).
For the compound `CCN(CC)Cc1cc(Nc2ccnc3cc(Cl)ccc23)ccc1O`, the “activity change, negative = cytotoxicity” value is -2.14% (inactive).
For the compound `COc1cc(NS(C)(=O)=O)ccc1Nc1c2ccccc2nc2ccccc12`, the Potency is 12.1 µM (active).
As to `CN(C)CCOC(c1ccccc1)c1ccc(Br)cc1` (configuration not stated), the “activity change, negative = cytotoxicity” value was -3.96% (inactive).
On to `COC(=O)C1=C(C)NC(C)=C(C(=O)OCC(C)C)C1c1ccccc1[N+](=O)[O-]` (configuration not stated), for which the Potency was 27.1 µM (active).
Consider `CN(C/C=C/c1ccccc1)Cc1cccc2ccccc12`, for which the “activity change, negative = cytotoxicity” value is -9.07% (inactive).
Still for that read-out and setting: in the case of `CN1CCC(=C2c3ccccc3C=Cc3ccccc32)CC1` it was 0% (inactive); in that of `CCCCc1oc2ccccc2c1C(=O)c1cc(I)c(OCCN(CC)CC)c(I)c1`, 0% (inactive).
Same read-out and setting: next, `O=C(O)c1cc(O)c2c(c1)[C@H]([C@H]1c3cc(C(=O)O)cc(O)c3C(=O)c3c(O[C@@H]4O[C@H](CO)[C@@H](O)[C@H](O)[C@H]4O)cccc31)c1cccc(O[C@@H]3O[C@H](CO)[C@@H](O)[C@H](O)[C@H]3O)c1C2=O`: 3.1% [at 33 µM] (inactive).
Take `CC[C@H](C)C(=O)O[C@H]1C[C@@H](C)C=C2C=C[C@H](C)[C@H](CC[C@@H]3C[C@@H](O)CC(=O)O3)[C@H]21`: the Potency is 9.61 µM (active).
As to `CCCCN=C(N)N=C(N)N`, the “activity change, negative = cytotoxicity” value was 0% (inactive).
